Reference: PubChem BioAssay (EPA / NIEHS)
The source made the active and inactive calls. How the source made its calls: active means hit-call score of the fitted dose curve at least 0.9, where 1 is the maximum; inactive means score below 0.9.

How the values were obtained:
Settings in all cases: mRNA level, 48 h; actives raise or lower the signal
MYC, MYC (gene 4609) = assay: LTEA_HepaRG_MYC: Life Technologies and Expression Analysis (LTEA) Assay for MYC using HepaRG (AID 2283518)
Method in brief: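 qRT-PCR read-out of MYC transcript (Fluidigm TaqMan, housekeeping-normalized) after 48 h chemical exposure of HepaRG cells; eight concentrations, top 100 uM, half-log steps. Bidirectional curve fitting against 0.5% DMSO vehicle baseline.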

[1] = read-out: matrix metalloproteinase-3 (MMP3), MMP3 (gene 4314); assay: LTEA_HepaRG_MMP3: Life Technologies and Expression Analysis (LTEA) Assay for matrix metalloproteinase-3 (MMP3) using HepaRG (AID 2283519)
Method in brief: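 HepaRG cells (~100,000/well) in serum-free induction medium were dosed in duplicate for 48 h with an 8-point half-log series from 100 uM, 0.5% DMSO. MMP3 mRNA was quantified by Fluidigm TaqMan qRT-PCR, normalized to three housekeeping genes.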

[2] = read-out: Paternally Expressed 10 (PEG10), PEG10 (gene 23089); assay: LTEA_HepaRG_PEG10: Life Technologies and Expression Analysis (LTEA) Assay for Paternally Expressed 10 (PEG10) using HepaRG (AID 2283520)
Method in brief: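 HepaRG, 48 h post-plating → serum-free induction medium → 48 h chemical exposure (duplicate, 8-pt, max 100 uM, half-log, 0.5% DMSO) → lysis in RLT → TaqMan qRT-PCR for PEG10, ACTB/GAPDH/POLR2A normalisation.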

[3] = read-out: Nuclear factor NF-kappa-B p105 subunit (Homo sapiens) (UniProt P19838); assay: LTEA_HepaRG_NFKB1: Life Technologies and Expression Analysis (LTEA) Assay for Nuclear Factor Kappa B Subunit 1 (NFKB1) using HepaRG (AID 2283521)
Method in brief: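 HepaRG, 48 h exposure; 8-pt half-log series from 100 uM in 0.5% DMSO; duplicates. Readout: NFKB1 mRNA by qRT-PCR (Fluidigm arrays), housekeeping-normalized. Gain/loss fit vs DMSO baseline.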

[4] = read-out: Protein phosphatase 2A (PPP2R4), PTPA (gene 5524); assay: LTEA_HepaRG_PPP2R4: Life Technologies and Expression Analysis (LTEA) Assay for Protein phosphatase 2A (PPP2R4) using HepaRG (AID 2283522)
Method in brief: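 Readout is PPP2R4 transcript level by microfluidic qRT-PCR after 48 h chemical treatment of human HepaRG liver cells. Concentrations spanned 100 uM downward in half-log steps; gain or loss of signal was fitted relative to DMSO.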

[5] = read-out: Phosphatase and tensin (PTEN), PTEN (gene 5728); assay: LTEA_HepaRG_PTEN: Life Technologies and Expression Analysis (LTEA) Assay for Phosphatase and tensin (PTEN) using HepaRG (AID 2283523)
Method in brief: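 HepaRG cells, 48 h after plating, exposed in duplicate for 48 h in serum-free induction medium to 8 half-log concentrations up to 100 uM (0.5% DMSO). PTEN mRNA by qRT-PCR, normalized to ACTB, GAPDH, POLR2A; bidirectional fit versus DMSO.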

[6] = read-out: solute carrier (SLC22A1), SLC22A1 (gene 6580); assay: LTEA_HepaRG_SLC22A1: Life Technologies and Expression Analysis (LTEA) Assay for solute carrier (SLC22A1) using HepaRG (AID 2283524)
Method in brief: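 Differentiated human HepaRG cells in serum-free induction medium, exposed 48 h in duplicate to 8-point half-log series from 100 µM top in 0.5% DMSO. SLC22A1 mRNA by TaqMan qRT-PCR normalized to ACTB, GAPDH, POLR2A; bidirectional fit versus DMSO.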

[7] = read-out: Pyruvate Dehydrogenase Kinase 4 (PDK4), PDK4 (gene 5166); assay: LTEA_HepaRG_PDK4: Life Technologies and Expression Analysis (LTEA) Assay for Pyruvate Dehydrogenase Kinase 4 (PDK4) using HepaRG (AID 2283525)
Method in brief: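 HepaRG cells plated 48 h, then switched to serum-free induction medium and exposed in duplicate for 48 h to 8 half-log concentrations from 100 uM in 0.5% DMSO. PDK4 mRNA measured by qRT-PCR, normalized to ACTB, GAPDH and POLR2A; bidirectional fit versus DMSO.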

[8] = read-out: NAD(P)H dehydrogenase [quinone] 1 (NQO1), NQO1 (gene 1728); assay: LTEA_HepaRG_NQO1: Life Technologies and Expression Analysis (LTEA) Assay for NAD(P)H dehydrogenase [quinone] 1 (NQO1) using HepaRG (AID 2283526)
Method in brief: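 HepaRG, 48 h post-plating → serum-free induction medium → test chemical 48 h (duplicate, 100 uM top, half-log x8, 0.5% DMSO) → RNA isolation → qRT-PCR, ACTB/GAPDH/POLR2A normalization; bidirectional curve fit vs DMSO baseline.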

[9] = read-out: Nuclear factor erythroid 2-related factor 2 (Homo sapiens) (UniProt Q16236); assay: LTEA_HepaRG_NFE2L2: Life Technologies and Expression Analysis (LTEA) Assay for Nuclear factor erythroid 2-related factor 2 (NFE2L2) Transcription Factor using HepaRG (AID 2283527)
Method in brief: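 Differentiated human HepaRG cells, serum-free induction medium, exposed 48 h in duplicate to eight half-log concentrations up to 100 uM in 0.5% DMSO. NFE2L2 mRNA by Fluidigm TaqMan qRT-PCR, normalised to ACTB, GAPDH, POLR2A; bidirectional change versus DMSO.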

[10] = read-out: succinate dehydrogenase complex iron sulfur subunit B (SDHB), SDHB (gene 6390); assay: LTEA_HepaRG_SDHB: Life Technologies and Expression Analysis (LTEA) Assay for succinate dehydrogenase complex iron sulfur subunit B (SDHB) using HepaRG (AID 2283528)
Method in brief: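 Readout is SDHB transcript level by qRT-PCR, normalised to three housekeeping genes and fitted bidirectionally against 0.5% DMSO vehicle. Human HepaRG cells were treated for 48 h at up to 100 uM.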

[11] = read-out: Signal transducer and activator of transcription 3 (Homo sapiens) (UniProt P40763); assay: LTEA_HepaRG_STAT3: Life Technologies and Expression Analysis (LTEA) Assay for Signal transducer and activator of transcription (STAT3) using HepaRG (AID 2283529)
Method in brief: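 Differentiated HepaRG cells, serum-free induction medium, dosed 48 h in duplicate, 8 half-log concentrations from 100 uM in 0.5% DMSO. STAT3 mRNA by qRT-PCR, normalised to ACTB, GAPDH, POLR2A; bidirectional fit versus DMSO.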

[12] = read-out: solute carrier (SLCO1B1), SLCO1B1 (gene 10599); assay: LTEA_HepaRG_SLCO1B1: Life Technologies and Expression Analysis (LTEA) Assay for solute carrier (SLCO1B1) using HepaRG (AID 2283530)
Method in brief: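 SLCO1B1 transcript read by qRT-PCR (Fluidigm arrays), normalized to three housekeeping genes, after 48 h chemical exposure of HepaRG cells; bidirectional concentration-response fitting versus 0.5% DMSO baseline. Eight-point half-log series, maximum 100 uM.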

[13] = read-out: sulfotransferase 2A1 (SULT2A1), SULT2A1 (gene 6822); assay: LTEA_HepaRG_SULT2A1: Life Technologies and Expression Analysis (LTEA) Assay for sulfotransferase 2A1 (SULT2A1) using HepaRG (AID 2283531)
Method in brief: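 HepaRG, 48 h chemical exposure, 8-pt half-log curve from 100 uM in 0.5% DMSO, duplicates. Readout: TaqMan qRT-PCR of SULT2A1 mRNA, housekeeping-normalized. Bidirectional fit vs DMSO baseline.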

[14] = read-out: Transforming Growth Factor (TGFB1), TGFB1 (gene 7040); assay: LTEA_HepaRG_TGFB1: Life Technologies and Expression Analysis (LTEA) Assay for Transforming Growth Factor (TGFB1) Transporter using HepaRG (AID 2283533)
Method in brief: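 qRT-PCR readout of TGFB1 transcript in HepaRG lysates, normalized to three housekeeping genes; gain or loss of signal fitted relative to 0.5% DMSO vehicle. Exposure: 48 h, 8-point curve from 100 uM, duplicate wells.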

TIMP1, TIMP1 (gene 7076) = assay: LTEA_HepaRG_TIMP1: Life Technologies and Expression Analysis (LTEA) Assay for TIMP1 using HepaRG (AID 2283534)
Method in brief: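 HepaRG, 48 h exposure, 8-pt half-log series from 100 uM in 0.5% DMSO, duplicates; TIMP1 transcript by Fluidigm qRT-PCR, housekeeping-normalized; bidirectional curve fit vs DMSO baseline.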

[15] = read-out: Tumor necrosis factor receptor 1 (TNFRSF1A), TNFRSF1A (gene 7132); assay: LTEA_HepaRG_TNFRSF1A: Life Technologies and Expression Analysis (LTEA) Assay for Tumor necrosis factor receptor 1 (TNFRSF1A) using HepaRG (AID 2283535)
Method in brief: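 HepaRG, 48 h plating then 48 h chemical exposure, serum-free induction media; 8-pt CRC from 100 uM, half-log, 0.5% DMSO vehicle, duplicates. Readout: TaqMan qRT-PCR (Fluidigm), housekeeping-gene normalized; bidirectional fit vs DMSO.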

[16] = read-out: Thyroid Hormone Responsive (THRSP), THRSP (gene 7069); assay: LTEA_HepaRG_THRSP: Life Technologies and Expression Analysis (LTEA) Assay for Thyroid Hormone Responsive (THRSP) using HepaRG (AID 2283536)
Method in brief: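 Differentiated HepaRG cells treated 48 h in serum-free induction medium with 8 half-log concentrations up to 100 uM (0.5% DMSO), duplicates. THRSP mRNA by TaqMan qRT-PCR normalised to ACTB, GAPDH, POLR2A; bidirectional fit versus DMSO.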

[17] = read-out: Cellular tumor antigen p53 (Homo sapiens) (UniProt P04637); assay: LTEA_HepaRG_TP53: Life Technologies and Expression Analysis (LTEA) Assay for Tumor Protein P53 (TP53) using HepaRG (AID 2283537)
Method in brief: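 Read-out is TP53 transcript level by microfluidic qRT-PCR, normalised to three housekeeping genes and fitted bidirectionally against DMSO. Human HepaRG cells received compounds for 48 h, highest concentration 100 uM.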

[18] = read-out: Transforming Growth Factor (TGFA), TGFA (gene 7039); assay: LTEA_HepaRG_TGFA: Life Technologies and Expression Analysis (LTEA) Assay for Transforming Growth Factor (TGFA) using HepaRG (AID 2283532)
Method in brief: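 Differentiated HepaRG cells exposed 48 hours in serum-free induction medium, 0.5% DMSO vehicle, 8-point half-log series from 100 uM, in duplicate. TGFA mRNA by TaqMan qRT-PCR, normalised to ACTB, GAPDH, POLR2A; bidirectional fit versus DMSO.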

Measured: AC50

Sequence of Nuclear factor NF-kappa-B p105 subunit (Homo sapiens) (P19838 whole entry, looked up): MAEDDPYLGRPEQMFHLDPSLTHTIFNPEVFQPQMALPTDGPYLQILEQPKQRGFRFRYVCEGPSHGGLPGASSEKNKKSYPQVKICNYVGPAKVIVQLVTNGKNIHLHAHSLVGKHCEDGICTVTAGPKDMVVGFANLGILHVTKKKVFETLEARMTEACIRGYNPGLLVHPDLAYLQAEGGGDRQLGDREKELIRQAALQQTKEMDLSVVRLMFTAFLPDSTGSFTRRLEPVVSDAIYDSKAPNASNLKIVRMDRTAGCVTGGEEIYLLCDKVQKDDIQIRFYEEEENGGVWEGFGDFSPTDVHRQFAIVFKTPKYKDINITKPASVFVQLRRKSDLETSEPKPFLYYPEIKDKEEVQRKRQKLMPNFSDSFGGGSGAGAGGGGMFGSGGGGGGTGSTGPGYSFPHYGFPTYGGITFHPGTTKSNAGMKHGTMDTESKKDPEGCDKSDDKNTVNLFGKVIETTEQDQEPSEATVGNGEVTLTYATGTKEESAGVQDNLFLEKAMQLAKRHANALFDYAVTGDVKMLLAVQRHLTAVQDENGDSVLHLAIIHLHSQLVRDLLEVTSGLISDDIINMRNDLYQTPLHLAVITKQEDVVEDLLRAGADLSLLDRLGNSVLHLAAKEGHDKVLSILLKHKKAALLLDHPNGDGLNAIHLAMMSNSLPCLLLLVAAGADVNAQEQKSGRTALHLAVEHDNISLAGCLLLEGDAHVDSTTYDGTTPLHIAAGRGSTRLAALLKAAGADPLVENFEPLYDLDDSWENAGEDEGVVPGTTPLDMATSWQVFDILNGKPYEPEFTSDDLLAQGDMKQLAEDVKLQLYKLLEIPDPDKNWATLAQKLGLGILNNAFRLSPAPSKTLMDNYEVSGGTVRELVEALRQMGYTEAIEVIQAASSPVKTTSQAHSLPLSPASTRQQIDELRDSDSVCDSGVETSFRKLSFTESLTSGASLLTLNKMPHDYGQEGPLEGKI
Sequence of Cellular tumor antigen p53 (Homo sapiens) (P04637 whole entry, looked up): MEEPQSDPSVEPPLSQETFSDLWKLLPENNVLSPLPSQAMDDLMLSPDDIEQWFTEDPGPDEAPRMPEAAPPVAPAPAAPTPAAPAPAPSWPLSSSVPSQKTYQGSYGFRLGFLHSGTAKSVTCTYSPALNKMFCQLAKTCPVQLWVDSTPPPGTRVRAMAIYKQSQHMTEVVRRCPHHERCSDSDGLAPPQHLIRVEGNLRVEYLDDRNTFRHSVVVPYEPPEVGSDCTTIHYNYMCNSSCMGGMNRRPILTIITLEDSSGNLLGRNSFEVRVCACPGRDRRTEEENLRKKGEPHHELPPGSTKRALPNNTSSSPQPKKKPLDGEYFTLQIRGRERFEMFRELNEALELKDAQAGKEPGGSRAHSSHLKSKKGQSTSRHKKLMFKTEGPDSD
Sequence of Nuclear factor erythroid 2-related factor 2 (Homo sapiens) (Q16236 whole entry, looked up): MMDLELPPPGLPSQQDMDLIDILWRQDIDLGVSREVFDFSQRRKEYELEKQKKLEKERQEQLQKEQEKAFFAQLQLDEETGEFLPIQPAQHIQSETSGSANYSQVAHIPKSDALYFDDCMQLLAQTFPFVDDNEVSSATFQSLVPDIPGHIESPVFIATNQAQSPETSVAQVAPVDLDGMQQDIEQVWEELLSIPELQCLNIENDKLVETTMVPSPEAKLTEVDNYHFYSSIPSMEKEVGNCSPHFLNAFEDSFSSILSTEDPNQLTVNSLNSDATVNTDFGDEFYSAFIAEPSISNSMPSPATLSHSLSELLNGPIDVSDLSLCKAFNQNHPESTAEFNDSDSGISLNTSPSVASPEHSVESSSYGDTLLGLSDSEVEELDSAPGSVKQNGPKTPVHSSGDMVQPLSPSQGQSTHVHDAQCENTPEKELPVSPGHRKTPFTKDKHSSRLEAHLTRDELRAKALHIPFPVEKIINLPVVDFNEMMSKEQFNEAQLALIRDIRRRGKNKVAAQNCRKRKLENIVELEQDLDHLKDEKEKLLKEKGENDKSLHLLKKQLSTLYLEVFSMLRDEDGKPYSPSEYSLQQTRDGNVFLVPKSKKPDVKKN
Sequence of Signal transducer and activator of transcription 3 (Homo sapiens) (P40763 whole entry, looked up): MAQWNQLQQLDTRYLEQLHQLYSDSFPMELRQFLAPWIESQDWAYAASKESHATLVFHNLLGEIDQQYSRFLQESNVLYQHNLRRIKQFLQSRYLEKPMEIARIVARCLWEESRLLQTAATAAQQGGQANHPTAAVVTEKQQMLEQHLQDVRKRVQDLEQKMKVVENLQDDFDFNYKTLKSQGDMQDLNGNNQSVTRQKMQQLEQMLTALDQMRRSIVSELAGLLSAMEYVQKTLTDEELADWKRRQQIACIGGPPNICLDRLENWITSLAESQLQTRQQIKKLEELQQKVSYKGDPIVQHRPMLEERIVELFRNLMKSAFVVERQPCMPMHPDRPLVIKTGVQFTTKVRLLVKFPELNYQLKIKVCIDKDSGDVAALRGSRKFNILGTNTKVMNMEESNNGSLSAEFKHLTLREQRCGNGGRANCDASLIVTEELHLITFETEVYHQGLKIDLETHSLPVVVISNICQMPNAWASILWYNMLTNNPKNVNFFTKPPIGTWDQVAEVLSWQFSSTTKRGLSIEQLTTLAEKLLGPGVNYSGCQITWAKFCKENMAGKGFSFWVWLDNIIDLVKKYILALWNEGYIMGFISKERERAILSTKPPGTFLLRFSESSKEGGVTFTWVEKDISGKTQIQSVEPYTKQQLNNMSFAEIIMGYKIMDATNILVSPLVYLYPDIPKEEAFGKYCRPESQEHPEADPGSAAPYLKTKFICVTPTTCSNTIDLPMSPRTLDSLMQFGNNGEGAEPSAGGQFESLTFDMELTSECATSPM

COCC(C)OCC(C)O (centres undefined)
not listed: [18]
inactive: all other assays above

CCOC(=O)CC(O)(CC(=O)OCC)C(=O)OCC
not listed: [12] | [14]
inactive: all other assays above

CC(C)(C)c1ccc(O)c(C(C)(C)C)c1
active: [3] 0.162 µM | [11] 9.92 µM | [15] 50 µM
not listed: [18]
inactive: all other assays above

CC[C@H](c1ccc(O)cc1)[C@@H](CC)c1ccc(O)cc1
inactive: MYC, MYC (gene 4609) | [1] | [2] | [3] | [5] | TIMP1, TIMP1 (gene 7076) | [16]
active: [4] 82.8 µM | [6] 71.4 µM | [7] 80.4 µM | [9] 78.8 µM | [10] 79.4 µM | [11] 93.8 µM | [12] 92.8 µM | [13] 79.7 µM | [14] 79.5 µM | [15] 93.4 µM | [17] 80.1 µM

CCCCCCC(=O)O
not listed: [3] | [8] | [18]
inactive: all other assays above

OC1CCCCC1
not listed: [3] | [12] | [14] | [18]
inactive: all other assays above

O=C(O)Cc1cc(I)c(Oc2cc(I)c(O)c(I)c2)c(I)c1
inactive: [11] | TIMP1, TIMP1 (gene 7076)
active: MYC, MYC (gene 4609) 52 µM | [1] 51.5 µM | [2] 0.228 µM | [3] 52.8 µM | [4] 54.9 µM | [5] 59.9 µM | [6] 53.1 µM | [7] 49.6 µM | [9] 54.9 µM | [10] 62.9 µM | [13] 52.4 µM | [15] 55.3 µM | [16] 56 µM | [17] 59.1 µM

C=C(C)C(=O)OCCC(F)(F)C(F)(F)C(F)(F)C(F)(F)C(F)(F)C(F)(F)F
active: [7] 14 µM
not listed: [8] | [12] | [14] | [18]
inactive: all other assays above

Cc1cc(C)c(O)c(C)c1
not listed: [3] | [8] | [14] | [18]
inactive: all other assays above

CCCCC(CC)COC(=O)CCCCC(=O)OCC(CC)CCCC (centres undefined)
not listed: [8] | [12] | [14] | [18]
inactive: all other assays above

OCCC(F)(F)C(F)(F)C(F)(F)C(F)(F)C(F)(F)C(F)(F)F
not listed: [3] | [8] | [12] | [14] | [18]
inactive: all other assays above

Oc1cc2ccccc2c2ccccc12
active: [2] 50 µM | [6] 50 µM
not listed: [8] | [12] | [14]
inactive: all other assays above

CCCCCCCCOC(=O)CCCCCCCCC(=O)OCCCCCCCC
not listed: [8] | [12] | [18]
inactive: all other assays above

NC(=O)N1C(=O)C(C(=O)c2cc(Cl)cs2)c2cc(F)c(Cl)cc21 (centres undefined)
active: MYC, MYC (gene 4609) 27 µM | [1] 50 µM | [2] 20.8 µM | [4] 13.9 µM | [5] 50 µM | [6] 16.1 µM | [7] 27.8 µM | [9] 31.8 µM | [10] 26.2 µM | [13] 34.2 µM | [18] 89.3 µM | TIMP1, TIMP1 (gene 7076) 85.2 µM | [15] 40.2 µM | [16] 17.7 µM | [17] 94.4 µM
inactive: [11] | [14]

CCCCCCCC(=O)O
active: [9] 12.3 µM
not listed: [3] | [12] | [14]
inactive: all other assays above
